Screening data as filed in PubChem.
Hits are enriched below; roughly 6.9% of the tested compounds scored in any of these assays.
Mdm2-MdmX inh: inhibitors of human Mdm2/MdmX interaction. SaOS-2 split-luciferase Mdm2/MdmX complementation, luminescence. 330,000 tested, 3% active. AID 485346. inhibition, % at 8 µM. O15151+Q00987;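 active means inhibition of at least 50% at 8 µM in the primary screen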
Target sequence (O15151 whole entry, looked up): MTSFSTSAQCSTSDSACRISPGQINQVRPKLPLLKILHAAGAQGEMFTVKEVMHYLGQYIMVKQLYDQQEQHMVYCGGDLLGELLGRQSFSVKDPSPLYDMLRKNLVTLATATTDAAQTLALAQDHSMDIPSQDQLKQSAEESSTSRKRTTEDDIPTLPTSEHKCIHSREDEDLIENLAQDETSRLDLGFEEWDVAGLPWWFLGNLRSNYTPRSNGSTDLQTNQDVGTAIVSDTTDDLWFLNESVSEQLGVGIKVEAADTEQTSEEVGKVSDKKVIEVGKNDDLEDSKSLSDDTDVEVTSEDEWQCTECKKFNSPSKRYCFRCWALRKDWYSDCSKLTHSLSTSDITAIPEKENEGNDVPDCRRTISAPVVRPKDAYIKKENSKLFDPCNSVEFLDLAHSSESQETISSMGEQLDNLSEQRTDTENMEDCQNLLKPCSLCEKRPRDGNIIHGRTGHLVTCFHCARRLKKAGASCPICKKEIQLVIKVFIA
Target sequence (Q00987 whole entry, looked up): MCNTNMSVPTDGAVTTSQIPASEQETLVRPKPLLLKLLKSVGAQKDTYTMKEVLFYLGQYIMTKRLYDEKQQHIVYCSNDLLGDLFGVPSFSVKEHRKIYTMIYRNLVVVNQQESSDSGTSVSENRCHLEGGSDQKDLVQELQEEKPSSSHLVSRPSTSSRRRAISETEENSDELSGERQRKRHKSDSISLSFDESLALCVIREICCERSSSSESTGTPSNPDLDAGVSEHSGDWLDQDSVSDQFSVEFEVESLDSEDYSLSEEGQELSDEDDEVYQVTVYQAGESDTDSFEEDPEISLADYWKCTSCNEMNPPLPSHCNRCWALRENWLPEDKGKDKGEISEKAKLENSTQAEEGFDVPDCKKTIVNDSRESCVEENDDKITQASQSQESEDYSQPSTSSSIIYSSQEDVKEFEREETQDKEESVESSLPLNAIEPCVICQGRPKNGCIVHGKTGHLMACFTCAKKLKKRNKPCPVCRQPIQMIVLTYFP
MPTP block: blocks calcium-induced mitochondrial swelling | isolated mouse mitochondria, Ca2+ swelling absorbance, 30 min | inhibition, % at 10 µM | 360,000 tested, 1.4% active;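 active means inhibition of 50% or more, scaled per plate between neutral and stimulator controls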;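 further: 0% = DMSO wells given calcium and 100% = 1 mM EGTA wells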
GRIN3A LBD mod: modulates the human NR3A ligand-binding domain | Tm shift relative to glycine control, % at 25 µM | AID 1259313 | NR3A LBD differential scanning fluorimetry, Tm shift; 0% = protein alone, 100% = glycine-bound protein | 340,000 tested, 2.5% active;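 active means melting temperature shift of at least 10% of the positive control shift, at one fixed dose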
Beta cell apopt: beta cell apoptosis inhibition. AID 435005. protection from apoptosis, % (concentration not given with the values). 300,000 tested, 0.8% active. INS-1E cytokine-induced death, ATP luminescence, 48 h; percent of positive-control rescue, neutral wells zero;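 active means Every replicate reaches about 75%, or at least half do and their mean reaches it too, limit read from the data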;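 further: 0% = cytokine-treated negative control wells and 100% = positive control rescue; higher means more ATP so stronger rescue from cytokine killing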
CSC inhib: blocks cancer stem cells. cancer stem cell-like cells viability, luminescence. inhibition, % at 7.5 µM. 300,000 tested, 1.1% active; in the data active means inhibition above about 75%; tested in HMLE shEcad cells
SKKanGAS inh: inhibitors of SKKanGAS S. pyogenes growth in kanamycin (SK-promoter or general growth effect); BacTiter-Glo, 6 h; inhibition, % at 7.5 µM; 300,000 tested, 1.3% active;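 active means mean replicate score, as percent of positive control median, at least 50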;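 further: strain carries kanamycin resistance gene driven by streptokinase promoter and grows in 40 µg/ml kanamycin; loss of luminescence reflects streptokinase promoter inhibition or plain growth inhibition; 0% = median of DMSO wells and 100% = positive control at its reference dose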
* hit, by the source's call; nt = no result given.

SMILES	Mdm2-MdmX inh	MPTP block	GRIN3A LBD mod	Beta cell apopt	CSC inhib	SKKanGAS inh
O=C(N/N=C/c1c(F)cccc1Cl)C1CC1	3.3	-0.1	-0.7	-0.4	-4.4	-1.3
CCCC(=O)Nc1nc2ccc(NC(=O)c3ccc(Br)o3)cc2s1	23.9	-0.8	17.8*	8.0	2.6	5.0
CCC1(c2ccc(C)cc2)NC(=O)N(C(C)C(=O)Nc2ccc(N3CCOCC3)cc2)C1=O (stereo not drawn)	-8.3	0.5	-0.8	-0.5	nt	nt
Oc1c(Br)cc(/C=N/n2c(-c3ccccc3)n[nH]c2=S)c(Br)c1O	nt	nt	nt	8.5	106.1*	3.0
O=S(=O)(NCCN1CCOCC1)c1ccc2ccccc2c1	-3.6	-0.9	-1.6	1.3	-12.8	nt
O=C(NCc1ccncc1)c1csc([C@@H]2C[C@H](O)[C@@H](CO)O2)n1	nt	0.3	nt	nt	nt	nt
CCOC(=O)c1c(NC(=O)C(=O)N/N=C/c2ccccc2O)sc2c1CCCCC2	14.9	-1.2	2.4	36.8	82.9*	9.2
CCOC(=O)C(C)On1c(-c2ccccc2)nc2ccc([N+](=O)[O-])cc21 (stereo not drawn)	-111.6	-2.3	1.5	15.0	-6.3	6.3
COc1ccc(N(C=O)C(C(=O)Nc2c(C)cccc2C)c2ccccc2)cc1 (stereo not drawn)	6.6	0.4	1.2	-3.8	8.6	-5.1
COC1CCCCC1NS(=O)(=O)c1ccccc1 (stereo not drawn)	28.2	1.0	18.4*	-0.1	3.8	-8.2
CC(C(=O)Nc1ccc2c(c1)OCCO2)N1Cc2ccccc2C1=O (stereo not drawn)	25.1	-0.6	-0.7	-1.5	-4.6	-2.1
CS(=O)(=O)c1ccc2nc(NC(=O)c3ccc(NS(=O)(=O)c4ccc(F)c(F)c4)cc3)sc2c1	21.8	5.0	23.6*	4.7	12.8	85.0*
COC(=O)[C@H](CCSC)NC(=O)Cn1cnc(C(=O)Nc2ccc(C)c(C)c2)n1	1.3	-0.5	12.7*	nt	nt	nt
COc1cc(OC)cc(C(=O)Nc2ccc(Nc3ccccc3)cc2)c1	-3.0	1.4	0.0	20.9	88.5*	22.1
CCOC(=O)c1ccc(NC(=O)c2nc[nH]c2C(=O)NC)cc1	13.8	1.2	0.0	-5.6	19.4	6.6
O=C(NCCc1c[nH]c2ccccc12)c1ccc([N+](=O)[O-])cc1	-5.1	-0.2	24.6*	-2.7	3.9	16.5
CNC(=O)N(O)C1N(NC(=O)Nc2cccc3ccccc23)C(=S)SC1(C)C (stereo not drawn)	-0.6	-1.6	-21.9	17.9	22.8	-0.3
Cc1ccc(Sc2ccc(/C=C3/C(=O)NN(c4ccccc4)C3=O)o2)cc1	-1.0	12.6	0.4	3.1	89.4*	-5.9
O=C(N/N=C/c1cccc(O)c1)c1ccc(NC(=O)C2CCCCC2)cc1	30.0	1.0	10.1*	4.5	11.5	1.0
CC(=O)c1cccc(NC(=O)C(=O)Nc2cccc3ccccc23)c1	-46.9	-0.8	62.0*	-1.5	8.8	1.3
C#CCOCCOCCOCCNc1nc(N2CCN(C(=O)CCCCCCCCCCNC(=O)[C@H](CO)n3cc(CCCSC)nn3)CC2)nc(N2CCN(C(=O)CCCCCCCCCCNC(=O)[C@H](CCCCN)n3cc(CCO)nn3)CC2)n1	-10.2	-10.4	27.6*	2.0	-6.2	nt
CC(=O)CSc1nc2ccc(Nc3nc(N4CCOCC4)nc(N4CCOCC4)n3)cc2s1	20.5	3.6	-1.3	2.0	-7.0	22.4
Cc1cc(/C=C2\SC(=O)NC2=O)c(C)n1-c1ccc(N2CCOCC2)cc1	27.4	5.6	6.0	8.6	-16.0	99.7*
CCOc1cc(C2NC(=O)NC2=O)ccc1O (stereo not drawn)	-15.8	0.6	1.8	-0.4	-5.9	0.8
CCOC(=O)/C(=C\c1ccc(Cl)cc1)c1nc2sc(C)c(C)c2c(=O)[nH]1	37.5	1.5	5.9	-26.0	117.7*	42.7
SMILES	Mdm2-MdmX inh	MPTP block	GRIN3A LBD mod	Beta cell apopt	CSC inhib	SKKanGAS inh
Fc1ccc(C2CCNCC2COc2ccc3c(c2)OCO3)cc1 (stereo not drawn)	33.9	2.7	-1.8	1.6	6.9	1.7
C/C(=N\Nc1ccc([N+](=O)[O-])cc1)c1ccc(O)cc1	-23.5	-1.4	22.8*	0.2	28.4	-4.4
Fc1ccc(CSc2ncnc3sc4c(c23)CCCC4)cc1	36.3	12.3	-0.1	1.1	28.9	77.5*
Fc1cccc(Nc2ncnc3sc4c(c23)CCC4)c1	14.6	0.3	12.7*	8.0	46.9	2.1
CC(C)c1cccc(C(C)C)c1OC(=O)[C@H]1OC(C(C)(C)C)=C[C@@H]1c1ccccc1	0.6	1.2	15.7*	110.9*	20.7	nt
CC(=O)c1cc2c(cc1NC(=O)CN1Cc3ccccc3C1=O)OCO2	-15.2	-1.9	12.5*	-7.5	-14.9	0.7
COc1ccc(-c2noc(CCC(=O)NCCN3CCN(c4ccccc4F)CC3)n2)cc1	31.9	0.3	1.0	10.6	-2.1	-3.9
CCOc1cc(/C=C/c2ccc3cccc([N+](=O)[O-])c3n2)ccc1O	-10.5	2.9	24.7*	-7.7	7.1	5.8
CC(CC(=O)N1CCN(c2cccc(Cl)c2)CC1)S(=O)(=O)c1ccc2c(c1)NC(=O)CO2 (stereo not drawn)	-2.5	30.1	2.6	80.4*	-8.1	1.0
Cc1nc2scc(-c3cccs3)c2c(=O)[nH]1	9.9	-3.7	2.0	-7.0	6.6	-7.8
Cc1ccc(O)c(CNc2ccccn2)c1	5.6	-2.7	0.9	0.9	nt	-0.3
O=c1cc(CN2CCN(c3ccccc3F)CC2)c2ccccc2o1	nt	-1.2	nt	nt	nt	nt
CCN1CCN(C(=O)Cn2ncc3c([nH]c4ccc(C)cc43)c2=O)CC1	-14.9	-1.5	0.4	-4.1	-17.0	-1.7
O=C(NC(=S)N(CCCCO)C1CCCCC1)c1sc2ccccc2c1Cl	44.7	-1.6	-4.1	10.4	19.1	88.6*
CCOc1ccccc1Nc1ccnc2cc(Cl)ccc12	20.4	3.6	228.4*	23.3	10.5	-13.8
O=C(NNc1ccc(O)cc1)c1ccc(Br)cc1	-5.9	-1.8	-0.7	-5.6	44.2	1.4
O=C(CSc1nc2cc3ccccc3cc2[nH]1)Nc1ccc(F)cc1	0.4	47.0	17.3*	0.1	-15.4	-2.3
Cc1nc2sc(C(c3cccc(F)c3)N3CCC(C)CC3)c(O)n2n1 (stereo not drawn)	1.8	-1.2	1.2	-1.3	-6.8	-0.9
CCN(C(=O)COC(=O)CCOc1ccccc1)c1c(N)n(Cc2ccccc2)c(=O)[nH]c1=O	-33.4	-1.4	1.8	-4.6	-10.6	nt
CCOP(=O)(OCC)c1nc(-c2cccc3ccccc23)oc1NCc1ccc(OC)cc1	36.4	1.0	-1.0	3.0	10.5	57.2*
O=C(Nc1ccc(S(=O)(=O)N2CCCC2)cc1)c1cccc(OC(F)F)c1	27.0	0.2	19.2*	3.2	7.1	-9.2
COc1cc(OC)c(C(=O)NNC(=O)CN(C)S(=O)(=O)c2ccc(Cl)cc2)cc1OC	-11.9	-3.0	34.7*	-3.2	-14.0	15.1
C=CCN1/C(=C2/SC(=S)N(C)C2=O)Sc2ccccc21	6.4	nt	nt	7.5	-11.6	-1.7
COc1ccc(NC(=S)NCc2ccco2)cc1	0.1	0.0	2.5	-0.4	-8.1	4.3
COC(=O)Cc1ccc(OC(=O)CCS(=O)(=O)c2ccc(C)cc2)cc1	24.4	-0.7	1.8	0.6	-1.1	-0.5
COc1ccc(Cc2nc3c4c(ncn3n2)Oc2c(ccc3ccccc23)C4c2ccc(OC)c(OC)c2)cc1 (stereo not drawn)	13.1	2.4	0.9	-2.4	-0.7	12.9
COc1ccc(C(=O)NC(=S)N(C)C2CCCCC2)cc1Br	37.3	0.7	0.8	11.9	21.3	73.4*
COc1ccc(-c2cc(C(F)(F)F)nc(NCc3cccs3)n2)cc1	16.7	18.3	-9.7	3.0	38.5	73.7*
O=S(=O)(Nc1ncnc2sc3c(c12)CCC3)c1cc(F)ccc1F	-9.0	3.3	-2.1	12.2	6.5	5.8
CCCN(CC(=O)Nc1ccccc1OC)C(=O)c1ccc2c(c1)NC(=O)C(C)S2 (stereo not drawn)	6.7	-0.5	3.0	-2.2	nt	nt
